The text below walks through data of PubChem BioAssay (NCI).

About 79,000 compounds went through this panel and 15% of them were active in at least one assay; those are over-represented in the sample as a whole. Values without a mark were called inactive. The source made the active and inactive calls. No stated cut-off is given here; in the data, active means growth inhibition above about 70%; inactive means the rest.

This assay is described as follows: NCI Yeast Anticancer Drug Screen. Data for the cln2 rad14 strain (AID 165).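 Further: 0% = growth equal to vehicle treated cultures.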 The conditions noted are these: S. cerevisiae cln2 rad14 strain, hits give high values. How it is done:
Growth inhibition of yeast strains with defined genetic alterations is measured as a screen for potential anti-cancer activity. Selected strains with alterations in DNA damage repair or cell cycle control were exposed to compounds and growth inhibition was measured relative to vehicle treated controls. The strain used in this assay is cln2 rad14

Where [1] appears, read: at 5.0 µM (retest, dose inferred, filed as 0.5).
Where [2] appears, read: at 50.0 µM (retest, dose inferred, filed as 5.0).

For the compound `CCN(CC)CCO/N=C1\CC[C@H]2[C@@H]3CCc4cc(OC)ccc4[C@H]3CC[C@]12C`, the growth inhibition is, setting by setting: under setting [1], 67%; under setting [2], 98% (active); (at 50.0 µM) 89% (active).
As to `Cc1ccc2c(c1)C1C(CC2)C2C(=O)OC(=O)C2C2CCc3ccc(C)cc3C21` (configuration not stated), the growth inhibition under setting [1] was 20%, the growth inhibition under setting [2] is 90% (active) and the growth inhibition (at 50.0 µM) is 0.4%.
Regarding `C=CCOCCC=O`, the growth inhibition is 4% under setting [1], 2% under setting [2] and -20.4% (at 50.0 µM).
With `Nc1cc(Br)c2cccnc2c1O`, the growth inhibition is, setting by setting: under setting [1], 28%; under setting [2], 98% (active); (at 50.0 µM) 94.2% (active).
In the case of `COc1cc(/C=C2\CC(C)C/C(=C\c3ccc(O)c(OC)c3)C2=O)ccc1O` (configuration not stated), the growth inhibition is 70% (active) under setting [1], 89% (active) under setting [2] and 81.6% (active) (at 50.0 µM).
On the same counts, the results for `CN(C)CCCNc1ccc(O)c2c1C(=O)c1ccccc1C2=O` are 32%, 98% (active) and 67%.
For `Cc1nnc(NS(=O)(=O)c2ccc(N=Nc3cc(N=Nc4ccc(S(=O)(=O)Nc5nnc(C)s5)cc4)c4c(NC(=O)C(Cl)Cl)cccc4c3OC(=O)C(Cl)Cl)cc2)s1` (tested in a mixture with another compound), the growth inhibition was 90% (active) under setting [1], 6% under setting [2] and 65.8% (at 50.0 µM).
In the case of `Oc1ccc(C2CCCCC2)cc1`, the growth inhibition reads like this: under setting [1], -4%; under setting [2], 37%; (at 50.0 µM) 5.7%.
For `Nc1ccc2c(S(=O)(=O)O)cc(S(=O)(=O)O)cc2c1`, in that order: 3%, 2% and 61.4%.
As to `C#CCN(N=O)C(=O)NCCCC(NC(C)=O)C(=O)NCc1ccccc1` (configuration not stated), the growth inhibition by setting is: under setting [1], -8%; under setting [2], 12%; (at 50.0 µM) 27.1%.
On to `CCCCCCCCCCCCO`, for which the growth inhibition reads like this: under setting [1], 0%; under setting [2], 12%; (at 50.0 µM) -4.65%.
As for `Cc1cc(=Nc2ccc3c(c2)c(N)cc(C)[n+]3C)nc(N)n1C`, the growth inhibition is, setting by setting: under setting [1], 83% (active); under setting [2], 85% (active); (at 50.0 µM) 91.9% (active).
On the same counts, the results for `O=C(CCc1ccccc1)COC(=O)c1ccc([N+](=O)[O-])cc1` are -26%, -14% and 10.9%.
For `FC(F)(F)c1cccc(Nc2ccc3cnc4ccccc4c3c2)c1`, in that order: -5%, 95% (active) and 92.5% (active).
